Screening results: PubChem BioAssay, several laboratories
AI-2 QS mod: Vibrio harveyi AI-2 quorum sensing modulation. Vibrio harveyi JMH597 AI-2 luminescence/OD600 ratio, 9 h; active compounds read low; strain lacks LuxN and CqsS sensors; 0 = neutral-control median. activity change, % at 7.5 µM. actives 0.4% (n = 300,000); in the data active means activity change below about -75%, passing the limit was not always enough;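 further: luminescence divided by OD600 gain over 9 h not by final OD600 alone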
S1P3 antag: blocks the human S1P3 receptor | Q99500 | CHO S1P3 NFAT-BLA reporter, FRET fluorescence, antagonist mode | inhibition, % at 4.98 µM | actives 0.27% (n = 170,000) | AID 485;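 active means inhibition above the plate cutoff, the mean inhibition of test wells on that plate plus 3 SD, cut at about 28% in these data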;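 further: cells challenged with S1P at its EC80 of 0.8 µM; blue over green emission ratio from cleaved BLA substrate after 4 h stimulation; 0% = S1P-stimulated wells and 100% = unstimulated DMSO-only wells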
S1P4 antagonist: human S1P4 receptor antagonism. S1P4-expressing cells, antagonist mode, reporter read-out. inhibition, % at 4.98 µM. actives 0.26% (n = 220,000). O95977; in the data active means inhibition above about 29%;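 further: 0% = wells stimulated with agonist and 100% = vehicle wells without agonist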
Target sequence (O95977 whole entry, looked up): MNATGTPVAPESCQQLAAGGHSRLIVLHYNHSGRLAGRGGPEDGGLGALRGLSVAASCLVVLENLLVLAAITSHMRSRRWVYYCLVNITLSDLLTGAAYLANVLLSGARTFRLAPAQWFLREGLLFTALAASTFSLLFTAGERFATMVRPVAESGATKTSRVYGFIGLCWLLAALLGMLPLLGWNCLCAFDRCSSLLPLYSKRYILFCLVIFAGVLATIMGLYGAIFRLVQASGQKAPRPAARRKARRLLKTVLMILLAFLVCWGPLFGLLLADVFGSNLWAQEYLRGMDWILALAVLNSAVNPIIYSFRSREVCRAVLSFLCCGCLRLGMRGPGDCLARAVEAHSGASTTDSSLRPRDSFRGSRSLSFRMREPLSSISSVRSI
Hsp70 act: transcriptional activators of Hsp70; HeLa Hsp70 promoter luciferase reporter, luminescence; scaled: vehicle 0, proteasome-inhibitor control 100%; activation, % at 10 µM; actives 0.04% (n = 200,000); AID 1203;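 active means activation above the mean across all tested compounds plus 3 SD, cutoff set per campaign, cut at about 5.5% in these data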;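 further: 100% = MG132 at 30 µM as the positive control and 0% = DMSO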
S1P4 ag: activates the human S1P4 receptor; O95977; S1P4-expressing cell line, agonist reporter assay; activation, % at 4.98 µM; actives 0.35% (n = 220,000); in the data active means activation above about 11%;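 further: 0% = DMSO vehicle and 100% = reference agonist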
An asterisk follows results filed as active; x = no result given. The list is not random: actives were taken first. Their share in the collection is about 0.97%.

SMILES | AI-2 QS mod | S1P3 antag | S1P4 antagonist | Hsp70 act | S1P4 ag
Nc1nc2ccc(Oc3ccccc3)cc2s1 | -81* | -14 | -9 | 0 | 1
CCCCC(=O)O[C@]1(C(=O)CO)CC[C@H]2[C@@H]3CCC4=CC(=O)CC[C@]4(C)[C@H]3[C@@H](O)C[C@@]21C | 19 | -4 | -18 | 0 | -1
CC(C)(C)C1CCc2onc(C(=O)NCc3ccc(F)cc3)c2C1 (stereo not drawn) | 15 | 64* | 4 | 0 | 1
N#CCS(=O)(=O)c1ccccc1 | 25 | x | x | x | x
O=[N+]([O-])c1cccc(C(=Nc2ccccc2)NO)c1 | -33 | 6 | -9 | 0 | 2
O=C1c2oc3ccc(Br)cc3c(=O)c2C(c2cccnc2)N1Cc1ccco1 (stereo not drawn) | x | 95* | x | x | x
COC(=O)C1CCCCN1C(=O)c1cc(COc2cccc3cccnc23)on1 (stereo not drawn) | 30 | x | x | x | x
COc1ccc(OCCN2CCN(C(=O)c3ccc(OC)c(OC)c3)CC2)cc1 | 42 | x | x | x | x
Cn1c(=O)c2c(ncn2CC(=O)N2CCN(C(=O)c3ccco3)CC2)n(C)c1=O | 15 | 2 | -5 | 0 | 0
Cc1ccccc1C(=O)Nc1ccnn1C1CCN(Cc2ccccn2)CC1 | 27 | x | x | x | x
CC(=O)Oc1ccccc1C(=O)Nc1ccccc1C(=O)N1CCCCC1 | 6 | x | x | x | x
Cc1ccc(Nc2c(-c3ccccn3)nc3cccc(C)n23)cc1 | -80* | 28 | -11 | 0 | 0
O=c1cnn(Cc2ccc(F)cc2)c2ccccc12 | -5 | x | x | x | x
O=C(Nc1ccc(N2CCOCC2)cc1)Nc1ccc2nc(-c3ccco3)c(-c3ccco3)nc2c1 | 35 | 57* | 1 | -1 | -2
O=C(CCCn1c(=S)[nH]c2ccccc2c1=O)NC1CCCC1 | 31 | 60* | 18 | 0 | 1
CCc1ccc(OCC(=O)NNC(=S)NC(=O)C2CC2)c(Br)c1 | -85* | x | x | x | x
O=C(C#Cc1ccccc1)Nc1ccccc1F | -87* | x | x | x | x
CCOC(=O)c1ccc(NC(=O)Nc2cc(C)cc(C)n2)cc1 | 14 | -7 | -12 | 0 | 1
CCc1nnc(SCC(=O)N2CCCC(N3CCN(c4ccccc4C)CC3)C2)o1 (stereo not drawn) | 26 | x | x | x | x
CCCc1cc(=O)[nH]c(Nc2ccc(OC)c(Cl)c2)n1 | -24 | 92* | -34 | 0 | -1
O=C(NCC1CCN(c2ccc(S(=O)(=O)N3CCOCC3)cc2)CC1)Nc1ccccc1F | 21 | x | x | x | x
O=C(O)c1sc2cccc(Cl)c2c1Cl | 47 | -5 | -15 | 0 | 1
O=C(OCC(=O)N1CCOCC1)c1ccc(Cl)cc1[N+](=O)[O-] | -79* | x | x | x | x
N#Cc1nc(-c2cccs2)oc1NCc1ccccc1 | -91* | x | 3 | 0 | 0
CCOC(=O)/C(C#N)=C/c1c(Oc2cccc(C)c2)nc2c(C)cccn2c1=O | 18 | -17 | -15 | -1 | 0
SMILES | AI-2 QS mod | S1P3 antag | S1P4 antagonist | Hsp70 act | S1P4 ag
Nc1nc(C23CC4CC(CC(C4)C2)C3)[nH]c(=O)n1 | 2 | -9 | 6 | x | -1
O=C(NCCc1ccccc1)/C(=N\O)c1ccccc1 | -79* | x | 3 | 0 | 1
CCCC(c1nnnn1Cc1ccco1)N1CCN(c2cc(Cl)ccc2C)CC1 (stereo not drawn) | x | 60* | 9 | 0 | -1
COc1ccc2[nH]c3c(=S)nc[nH]c3c2c1 | 1 | 10 | -14 | 0 | 2
CCS(=O)(=O)c1ccc(O)c(NC(=O)/C=C/c2ccccc2)c1 | -91* | -10 | -29 | 0 | 1
COc1ccc(NS(=O)(=O)c2cccc(NC(=O)COc3ccc(OC)cc3)c2)cc1 | -83* | 14 | -12 | x | 0
COc1cccc(/C=N/NC(=O)CN(CCc2ccccc2)S(=O)(=O)c2ccc(NC(C)=O)cc2)c1 | 17 | -17 | 27 | 0 | -1
O=[N+]([O-])c1cccc(C(=Nc2ccccc2Cl)NO)c1 | -91* | x | -9 | 0 | -2
O=C(N/N=C\c1ccc([N+](=O)[O-])o1)C1COc2ccccc2O1 (stereo not drawn) | -87* | -19 | 5 | 0 | 0
CCOC(=O)c1sc(NC(=O)c2cccs2)nc1C | x | x | -23 | 0 | -2
CCCCc1nnc(NC(=O)CN2C(=O)c3ccccc3C2=O)s1 | -86* | -18 | -3 | 0 | -2
COc1cc(/C=N\NC(=O)C(C)(C)O)ccc1OC/C=C/c1ccccc1 | 12 | x | x | x | x
